This is part of a sample that, as a whole, favours compounds with a hit. Of some 83,000 tested, about 20% had one in any assay.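 Interpretation: 100, growth as untreated; towards 0, rising growth inhibition; 0, no net growth; 0 to -100, cell death. Compounds scoring below 10 were considered active.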 Values without a mark were called inactive. Active and inactive are the calls of the source.
Experiments:
Experiment in all cases: NCI-60 one-dose screen, 48 h (100 = growth as untreated, 0 = no growth, -100 = all killed)
K-562 leukemia = conditions: 10 µM unless noted
MALME-3M melanoma = conditions: 10 µM unless noted
RXF 393 renal = conditions: 10 µM unless noted
SF-295 CNS = conditions: 10 µM unless noted
M14 melanoma = conditions: 10 µM unless noted
SNB-75 CNS = conditions: 10 µM unless noted
SNB-19 CNS = conditions: 10 µM unless noted
U251 CNS = conditions: 10 µM unless noted
SK-MEL-2 melanoma = conditions: 10 µM unless noted
A498 renal = conditions: 10 µM unless noted
HL-60(TB) leukemia = conditions: 10 µM unless noted
SR leukemia = conditions: 10 µM
OVCAR-5 ovarian = conditions: 10 µM unless noted
OVCAR-4 ovarian = conditions: 10 µM unless noted
SK-OV-3 ovarian = conditions: 10 µM unless noted
IGROV1 ovarian = conditions: 10 µM
BT-549 breast = conditions: 10 µM
MDA-MB-435 melanoma = conditions: 10 µM unless noted
CCRF-CEM leukemia = conditions: 10 µM unless noted
OVCAR-8 ovarian = conditions: 10 µM unless noted

| SMILES | growth (K-562 leukemia) [%] | growth (MALME-3M melanoma) | growth (RXF 393 renal) [%] | growth (SF-295 CNS) [%] | growth (M14 melanoma) [%] | growth (SNB-75 CNS) [%] | growth (SNB-19 CNS) [%] | growth (U251 CNS) [%] | growth (SK-MEL-2 melanoma) [%] | growth (A498 renal) [%] | growth (HL-60(TB) leukemia) [%] | growth (SR leukemia) [%] | growth (OVCAR-5 ovarian) [%] | growth (OVCAR-4 ovarian) [%] | growth (SK-OV-3 ovarian) [%] | growth (IGROV1 ovarian) [%] | growth (BT-549 breast) [%] | growth (MDA-MB-435 melanoma) [%] | growth (CCRF-CEM leukemia) [%] | growth (OVCAR-8 ovarian) [%] |
| --- | --- | --- | --- | --- | --- | --- | --- | --- | --- | --- | --- | --- | --- | --- | --- | --- | --- | --- | --- | --- |
| NC(=O)NC(=O)CI | 17.7 | -43.6% (active) | 65 | 119 | 88.7 | 106 | 86.3 | 94.7 | 92.1 | 97.9 | 98.3 | 25.9 | 114 | 94.4 | 111 | 69.5 | 85.8 | 98.2 |  |  |
| CC1(C)N=C(N)N=C(N)N1c1ccc(OCCCCNC(=O)Nc2cccc(S(=O)(=O)F)c2)c(Cl)c1 | 17.7 | 56.5% | 58.2 |  | 40.4 |  | 45.7 | 15.6 | 81.2 | 90.3 | 29.4 | 45.8 | 32.5 | 97.1 | 77.9 | 37.9 | 66.4 | 20.1 | 23.6 | 29.2 |
| CSc1ccccc1NP1(=O)OCC(C)([N+](=O)[O-])CO1 (stereo unspecified) | 75.4 | 120% | 97.6 | 100 | 101 | 86 | 97.1 | 95.8 | 112 | 110 | 56.7 | 91.3 | 93.7 | 105 | 98.2 | 119 | 90.1 | 107 | 80.8 | 98 |

From PubChem BioAssay (NCI)
